High-throughput results deposited in PubChem by Broad Institute.
STK33 kin inh: inhibitors of human STK33 kinase; 27,000 compounds, 0.44% hits; Q9BYT3; AID 2322; ADP-Glo luminescence, MBP substrate; inhibition, % at 12.5 µM; in the data active = inhibition above about 20%
Target sequence (Q9BYT3 whole entry, looked up): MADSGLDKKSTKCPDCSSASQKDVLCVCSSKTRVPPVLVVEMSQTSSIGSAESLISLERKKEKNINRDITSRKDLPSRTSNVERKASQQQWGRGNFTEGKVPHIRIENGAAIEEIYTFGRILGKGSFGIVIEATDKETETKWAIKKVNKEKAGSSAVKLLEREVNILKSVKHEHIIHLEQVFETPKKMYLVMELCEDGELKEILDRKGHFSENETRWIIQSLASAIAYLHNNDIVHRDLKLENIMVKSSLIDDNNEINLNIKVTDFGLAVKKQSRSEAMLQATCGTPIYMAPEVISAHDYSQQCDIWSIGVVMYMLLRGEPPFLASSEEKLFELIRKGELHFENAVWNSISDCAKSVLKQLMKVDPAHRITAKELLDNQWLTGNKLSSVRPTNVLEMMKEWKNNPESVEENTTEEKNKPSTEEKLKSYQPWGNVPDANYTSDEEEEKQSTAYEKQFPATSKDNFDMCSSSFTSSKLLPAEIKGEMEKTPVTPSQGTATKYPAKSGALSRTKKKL
NOMO-1 viab: STK33 inhibitor candidate reducing NOMO-1 cell viability; NOMO-1 AML viability, CellTiter-Glo luminescence, 72 h; AID 2330; inhibition, % (concentration not given with the values); 37,000 compounds, 7.5% hits; in the data active = inhibition above about 80%
PD-1 reverse act: activators reversing PD-1 mediated T-cell inhibition | primary human CD4 T cells, PD-L1 beads, CellTiter-Glo 96 h | activation, % (concentration not given with the values) | 29,000 tested, under 10 active; call rule not given here
A number is an active result; n = inactive; u = inconclusive; x = not tested or not shown. This is one part of a sample in which hits are shown more often than they occur.

SMILES	STK33 kin inh	NOMO-1 viab	PD-1 reverse act
C[C@@H]1CN([C@H](C)CO)C(=O)c2cc(NC(=O)Nc3ccc(C(F)(F)F)cc3)ccc2O[C@H]1CN(C)Cc1ccncc1	x	n	n
Cc1cc(C)cc(NC(=O)COc2ccc3cc(-c4ccccc4)c(=O)oc3c2)c1	n	n	n
COc1ccc(NC(=O)Nc2ccc3c(c2)CC(=O)N([C@H](C)CO)C[C@@H](C)[C@@H](CN(C)Cc2ccc(C(F)(F)F)cc2)O3)cc1	n	90.2	x
C[C@@H]1CN([C@H](C)CO)C(=O)Cc2cc(NC(=O)C3CC3)ccc2O[C@H]1CN(C)Cc1ccc(C(=O)Nc2ccccc2N)cc1	x	n	n
O=C(O)CCS(=O)(=O)c1nc(-c2ccccc2)cc(C(F)(F)F)n1	n	n	n
COc1ccc(NC(=O)c2ccc(-c3ccc(-c4noc(C)n4)cc3C)cc2)cc1OCCN(C)C	n	115	x
O=C(Cn1nnc2ccccc21)NCCN1CCCC1	n	n	n
C[C@@H]1CN([C@H](C)CO)C(=O)c2cccc(NC(=O)CCCCCC(=O)Nc3ccccc3N)c2O[C@H]1CN(C)Cc1ccc2c(c1)OCO2	x	122	n
Cc1ccc(C(=O)/C=C/Nc2ccc(C(F)(F)F)cc2)cc1	x	n	n
COCCOC(=O)N1C(=O)[C@@]2(c3cc(C#CCC(C(=O)OC)C(=O)OC)ccc31)[C@H](C(N)=O)[C@H]1C(=O)O[C@H](c3ccccc3)[C@H](c3ccccc3)N1[C@@H]2c1ccccc1OCCO	n	x	x
COc1ccc(NC(=O)Nc2ccc3c(c2)CC(=O)N([C@H](C)CO)C[C@H](C)[C@H](CN(C)Cc2ccc(C(F)(F)F)cc2)O3)cc1	n	n	n
C[C@@H]1CN([C@H](C)CO)C(=O)c2cc(NC(=O)Nc3ccc(C(F)(F)F)cc3)ccc2O[C@@H]1CN(C)CC1CCCCC1	x	126	n
CC1(C)Cc2nc3sc4c(SCC(=O)NCc5ccco5)ncnc4c3cc2CO1	n	127	n
COc1ccc(NC(=O)C2=C(C)NC(=O)NC2c2cc(OC)ccc2OC)c(OC)c1 (centres undefined)	n	n	n
COc1cc(C[C@@H]2COC(c3ccc(O[C@@H]4O[C@H](CO)[C@@H](O)[C@H](O)[C@H]4O)c(OC)c3)[C@@H]2CO)ccc1O[C@@H]1O[C@H](CO)[C@@H](O)[C@H](O)[C@H]1O (some centres undefined)	n	n	n
C[C@H](CO)N1C[C@H](C)[C@H](CN(C)Cc2ccc(Cl)c(Cl)c2)Oc2ccc(NS(C)(=O)=O)cc2CC1=O	n	n	x
Cc1ccc(N(CC(=O)Nc2ccccc2F)S(C)(=O)=O)cc1Cl	n	n	n
Cc1ccccc1OCc1nn2c(COc3ccccc3)nnc2s1	n	n	n
CCOC(=O)c1c(NC(=O)Cn2nc([N+](=O)[O-])c(Cl)c2C)sc2c1CCC2	n	n	n
COc1ccc(C(C)C)cc1S(=O)(=O)n1nnc2ccccc21	n	n	n
CC(C)(C)c1cc(-c2cccs2)c(C#N)c(SCC(=O)Oc2ccccc2)n1	n	n	n
C[C@H](CO)N1C[C@H](C)[C@H](CN(C)C)Oc2c(NC(=O)CCCCCC(=O)Nc3ccccc3N)cccc2C1=O	x	n	n
COc1ccc(-c2noc(CN(C(=O)c3ccc(C)c([N+](=O)[O-])c3)C(C)C)n2)cc1	n	n	n
COc1ccc(OCC(=O)N2CCN(S(=O)(=O)c3ccc(OC)cc3)CC2)cc1	x	n	n
C[C@@H]1CN([C@@H](C)CO)C(=O)Cc2cc(NC(=O)Nc3ccc(C(F)(F)F)cc3)ccc2O[C@@H]1CN(C)S(=O)(=O)c1cn(C)cn1	n	112	n
SMILES	STK33 kin inh	NOMO-1 viab	PD-1 reverse act
COc1ccc(NC(=O)Nc2ccc3c(c2)C(=O)N([C@H](C)CO)C[C@H](C)[C@H](CN(C)Cc2ccc(Cl)c(Cl)c2)O3)cc1	n	108.9	n
C[C@@H]1CN([C@H](C)CO)C(=O)c2cc(NS(=O)(=O)c3ccc(Cl)cc3)ccc2O[C@H]1CN(C)Cc1ccccc1	x	n	n
Nc1ccc(Br)cc1C(O)c1ccccc1 (centres undefined)	x	n	n
O=C(COC(=O)c1ccc(Br)cc1)c1ccc(Br)cc1	x	n	n
O=C(Nc1ccc([N+](=O)[O-])cc1Cl)c1cc(Cl)ccc1O	n	120	x
Cc1ccc2ccc(C(Nc3ccccn3)c3ccc(C(C)C)cc3)c(O)c2n1 (centres undefined)	n	108	n
COC(=O)C(C(CO)Cc1ccc(O)c(OC)c1)C(O)c1ccc(O)c(OC)c1 (centres undefined)	n	108	n
Clc1ccc(Sc2cn[nH]c2-c2ccc3c(c2)OCCO3)cc1	n	u	n
CC(C)(C)NC(=O)c1ccccc1	x	n	n
OC(COc1ccc(Cl)cc1)Cn1cnc(-c2ccccc2)c1 (centres undefined)	21	n	n
CCCCc1ccc2nc(NC(=O)OC)[nH]c2c1	n	120	x
